Of roughly 7,900 targets only a part is listed; those with a hit were picked by preference. About 0.6% of all pairs of compound and target were hits. Unmarked numbers belong to inactive results.

Chain of UniProt Q01804 (Q01804 whole entry, looked up): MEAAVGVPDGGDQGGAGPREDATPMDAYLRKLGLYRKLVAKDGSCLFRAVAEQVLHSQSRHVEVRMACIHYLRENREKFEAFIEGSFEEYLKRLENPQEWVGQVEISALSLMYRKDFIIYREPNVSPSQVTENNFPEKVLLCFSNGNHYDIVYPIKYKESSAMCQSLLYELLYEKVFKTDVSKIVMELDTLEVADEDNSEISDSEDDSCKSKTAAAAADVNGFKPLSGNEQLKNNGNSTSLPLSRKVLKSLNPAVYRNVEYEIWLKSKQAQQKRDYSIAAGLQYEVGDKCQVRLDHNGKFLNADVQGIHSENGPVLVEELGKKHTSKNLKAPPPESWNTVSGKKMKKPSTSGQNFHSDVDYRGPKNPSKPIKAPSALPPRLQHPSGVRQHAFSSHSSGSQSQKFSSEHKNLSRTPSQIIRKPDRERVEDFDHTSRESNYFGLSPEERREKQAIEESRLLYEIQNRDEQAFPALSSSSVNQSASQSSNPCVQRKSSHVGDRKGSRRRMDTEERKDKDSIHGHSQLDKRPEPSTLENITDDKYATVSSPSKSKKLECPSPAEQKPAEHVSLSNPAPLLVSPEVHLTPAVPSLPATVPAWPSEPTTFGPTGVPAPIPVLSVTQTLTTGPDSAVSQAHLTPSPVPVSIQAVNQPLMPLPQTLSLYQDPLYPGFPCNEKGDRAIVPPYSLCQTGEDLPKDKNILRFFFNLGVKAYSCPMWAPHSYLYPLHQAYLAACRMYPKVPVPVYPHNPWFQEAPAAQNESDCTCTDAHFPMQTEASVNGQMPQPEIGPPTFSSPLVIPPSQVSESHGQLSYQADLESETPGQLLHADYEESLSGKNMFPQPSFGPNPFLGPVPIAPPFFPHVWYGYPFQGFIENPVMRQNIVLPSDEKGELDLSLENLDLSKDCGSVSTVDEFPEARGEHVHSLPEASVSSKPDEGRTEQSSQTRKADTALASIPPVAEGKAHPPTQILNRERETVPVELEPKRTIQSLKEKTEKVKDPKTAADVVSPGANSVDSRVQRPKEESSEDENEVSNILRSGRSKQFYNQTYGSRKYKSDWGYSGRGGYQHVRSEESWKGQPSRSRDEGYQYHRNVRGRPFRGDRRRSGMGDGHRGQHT
Chain of UniProt Q96T76 (Q96T76 whole entry, looked up): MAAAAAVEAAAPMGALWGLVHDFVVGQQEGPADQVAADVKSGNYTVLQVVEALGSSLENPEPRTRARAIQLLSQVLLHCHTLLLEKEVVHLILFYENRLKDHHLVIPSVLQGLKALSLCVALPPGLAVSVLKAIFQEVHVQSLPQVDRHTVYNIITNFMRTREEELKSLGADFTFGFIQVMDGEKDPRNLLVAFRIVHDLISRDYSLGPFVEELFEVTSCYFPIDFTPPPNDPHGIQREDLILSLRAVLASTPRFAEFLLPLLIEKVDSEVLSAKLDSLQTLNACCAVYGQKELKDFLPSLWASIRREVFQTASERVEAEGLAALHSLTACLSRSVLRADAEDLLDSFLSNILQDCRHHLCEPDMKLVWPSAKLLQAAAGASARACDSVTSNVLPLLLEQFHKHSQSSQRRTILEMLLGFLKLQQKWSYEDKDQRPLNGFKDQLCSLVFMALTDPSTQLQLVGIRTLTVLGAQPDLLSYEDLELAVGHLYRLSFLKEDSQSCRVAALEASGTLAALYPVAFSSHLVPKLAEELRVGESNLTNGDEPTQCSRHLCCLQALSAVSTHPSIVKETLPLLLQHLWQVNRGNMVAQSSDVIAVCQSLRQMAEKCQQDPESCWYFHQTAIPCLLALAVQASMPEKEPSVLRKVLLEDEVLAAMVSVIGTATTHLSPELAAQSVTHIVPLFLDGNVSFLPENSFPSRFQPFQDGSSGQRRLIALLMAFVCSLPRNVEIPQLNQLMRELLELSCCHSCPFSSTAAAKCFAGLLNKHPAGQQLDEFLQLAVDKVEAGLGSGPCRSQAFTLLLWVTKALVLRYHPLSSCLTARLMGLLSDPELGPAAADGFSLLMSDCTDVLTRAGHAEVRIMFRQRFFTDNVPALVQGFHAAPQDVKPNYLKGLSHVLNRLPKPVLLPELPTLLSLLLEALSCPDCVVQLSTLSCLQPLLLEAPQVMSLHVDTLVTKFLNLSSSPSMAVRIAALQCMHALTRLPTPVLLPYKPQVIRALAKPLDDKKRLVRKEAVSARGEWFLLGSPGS
Chain of UniProt Q15021 (Q15021 whole entry, looked up): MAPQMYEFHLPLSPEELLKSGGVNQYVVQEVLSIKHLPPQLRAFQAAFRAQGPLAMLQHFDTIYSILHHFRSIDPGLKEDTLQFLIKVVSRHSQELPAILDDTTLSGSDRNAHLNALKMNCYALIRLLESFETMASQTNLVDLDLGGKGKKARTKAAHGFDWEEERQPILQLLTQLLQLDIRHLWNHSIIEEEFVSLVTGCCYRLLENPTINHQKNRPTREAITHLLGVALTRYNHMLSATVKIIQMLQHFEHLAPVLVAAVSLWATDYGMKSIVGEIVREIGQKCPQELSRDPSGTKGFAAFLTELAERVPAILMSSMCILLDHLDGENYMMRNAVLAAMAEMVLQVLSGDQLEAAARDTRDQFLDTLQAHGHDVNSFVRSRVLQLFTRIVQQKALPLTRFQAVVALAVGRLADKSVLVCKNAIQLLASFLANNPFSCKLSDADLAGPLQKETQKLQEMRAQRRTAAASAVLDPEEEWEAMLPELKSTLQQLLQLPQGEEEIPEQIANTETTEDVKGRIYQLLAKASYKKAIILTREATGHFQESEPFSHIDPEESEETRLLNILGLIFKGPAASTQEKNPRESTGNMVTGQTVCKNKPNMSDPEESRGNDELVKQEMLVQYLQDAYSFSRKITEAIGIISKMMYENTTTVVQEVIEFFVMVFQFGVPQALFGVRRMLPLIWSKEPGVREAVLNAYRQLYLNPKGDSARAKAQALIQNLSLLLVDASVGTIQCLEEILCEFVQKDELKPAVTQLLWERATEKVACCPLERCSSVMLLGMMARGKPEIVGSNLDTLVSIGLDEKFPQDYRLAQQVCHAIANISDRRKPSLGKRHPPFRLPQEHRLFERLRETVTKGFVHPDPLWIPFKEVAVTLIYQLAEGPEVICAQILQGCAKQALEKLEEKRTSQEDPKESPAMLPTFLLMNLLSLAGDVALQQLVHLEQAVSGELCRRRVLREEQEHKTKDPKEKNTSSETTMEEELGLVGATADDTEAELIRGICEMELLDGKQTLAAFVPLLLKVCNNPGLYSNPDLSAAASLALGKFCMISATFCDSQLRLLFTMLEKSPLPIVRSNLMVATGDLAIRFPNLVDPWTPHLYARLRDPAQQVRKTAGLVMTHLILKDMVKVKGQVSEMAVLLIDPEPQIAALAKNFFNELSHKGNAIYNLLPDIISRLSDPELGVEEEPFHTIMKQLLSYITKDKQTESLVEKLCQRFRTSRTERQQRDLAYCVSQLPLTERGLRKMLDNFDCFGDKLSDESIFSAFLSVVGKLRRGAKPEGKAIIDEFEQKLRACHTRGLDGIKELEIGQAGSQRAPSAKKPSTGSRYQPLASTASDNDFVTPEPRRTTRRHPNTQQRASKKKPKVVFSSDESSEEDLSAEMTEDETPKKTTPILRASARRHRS
Chain of UniProt O00217 (O00217 whole entry, looked up): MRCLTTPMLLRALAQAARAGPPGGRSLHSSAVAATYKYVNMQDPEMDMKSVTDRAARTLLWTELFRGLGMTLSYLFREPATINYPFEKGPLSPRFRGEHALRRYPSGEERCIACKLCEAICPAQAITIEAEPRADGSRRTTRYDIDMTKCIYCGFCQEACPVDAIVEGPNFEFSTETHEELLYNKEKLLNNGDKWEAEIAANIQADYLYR
Chain of UniProt Q12968 (Q12968 whole entry, looked up): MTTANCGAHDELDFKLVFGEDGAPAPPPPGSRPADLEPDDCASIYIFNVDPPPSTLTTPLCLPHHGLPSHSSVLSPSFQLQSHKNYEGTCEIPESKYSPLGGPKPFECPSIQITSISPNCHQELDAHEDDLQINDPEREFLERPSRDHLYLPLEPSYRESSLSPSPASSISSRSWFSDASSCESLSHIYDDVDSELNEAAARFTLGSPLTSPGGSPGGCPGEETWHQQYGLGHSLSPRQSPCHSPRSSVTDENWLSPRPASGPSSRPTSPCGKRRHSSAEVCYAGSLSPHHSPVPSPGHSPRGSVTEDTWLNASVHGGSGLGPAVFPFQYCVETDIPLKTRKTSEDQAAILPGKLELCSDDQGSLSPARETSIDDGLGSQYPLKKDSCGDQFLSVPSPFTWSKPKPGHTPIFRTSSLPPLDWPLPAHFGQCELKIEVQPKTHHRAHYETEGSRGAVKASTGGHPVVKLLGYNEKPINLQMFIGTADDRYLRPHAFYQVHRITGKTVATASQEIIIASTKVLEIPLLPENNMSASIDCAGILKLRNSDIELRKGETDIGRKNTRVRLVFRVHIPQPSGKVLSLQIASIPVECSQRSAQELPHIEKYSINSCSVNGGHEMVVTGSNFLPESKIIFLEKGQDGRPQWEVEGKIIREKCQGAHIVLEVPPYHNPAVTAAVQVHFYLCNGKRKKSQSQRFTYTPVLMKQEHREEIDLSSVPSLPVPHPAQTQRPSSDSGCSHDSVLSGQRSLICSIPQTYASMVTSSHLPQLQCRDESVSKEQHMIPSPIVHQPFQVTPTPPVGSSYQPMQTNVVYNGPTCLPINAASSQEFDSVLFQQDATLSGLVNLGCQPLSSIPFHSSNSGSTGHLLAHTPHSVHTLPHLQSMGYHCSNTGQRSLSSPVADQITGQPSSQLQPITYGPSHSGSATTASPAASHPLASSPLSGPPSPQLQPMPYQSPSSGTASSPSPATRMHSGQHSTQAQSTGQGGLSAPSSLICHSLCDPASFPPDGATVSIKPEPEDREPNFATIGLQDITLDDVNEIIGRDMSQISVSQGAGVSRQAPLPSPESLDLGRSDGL
Chain of UniProt O43809 (O43809 whole entry, looked up): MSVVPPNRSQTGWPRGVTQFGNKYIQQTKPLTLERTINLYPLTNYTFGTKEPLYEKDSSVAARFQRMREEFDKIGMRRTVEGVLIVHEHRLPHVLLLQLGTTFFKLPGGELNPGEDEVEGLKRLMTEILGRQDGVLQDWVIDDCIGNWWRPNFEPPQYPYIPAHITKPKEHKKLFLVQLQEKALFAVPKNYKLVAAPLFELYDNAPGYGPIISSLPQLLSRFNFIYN

Compound in one assay: CC1=C(C=C(C=C1)NC(=O)C2=CC(=CC=C2)C(C)(C)C#N)NC3=CC4=C(C=C3)N=CN(C4=O)C
Nature of the assay: log2 fold change, soluble protein after heating vs DMSO (PISA); higher = thermal stabilisation; K562 cells, 10 uM, 30 min; active = over 0.2 and 3.5 SD of the protein, either way, in both replicates (recomputed). The essentials:
(§1)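 For each measurement, 10 μM compound was applied for 30 min to K562 cells at 2×10^6 cells/mL. Aliquots were heated for 3 min across 48°C-58°C, pooled, and extracted in PBS with 0.5% NP-40 at 4°C; the supernatant after 21,000xg for 90 min was soluble protein. This was quantified by TMTpro 16plex LC-MS/MS with channel sums equalised, and thermal stability was reported relative to control samples from duplicates, on a log2 fold-change scale.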
As to NUDT21 (UniProt O43809), the log2 fold change was 0.052.
The same measure, in the same setting: the same measure for NUCKS1 (UniProt Q9H1E3): -0.036.
For NUDT1 (UniProt P36639), the log2 fold change is -0.016.
As to MRPS2 (UniProt Q9Y399), the log2 fold change was 0.075.
For the target NDUFA12 (UniProt Q9UI09), the log2 fold change is 0.022.
Same read-out and setting: the same measure for OGFR (UniProt Q9NZT2): -0.023; for NIBAN1 (UniProt Q9BZQ8): 0.05.
Same read-out and setting: the same measure for NSMCE4A (UniProt Q9NXX6): 0.
On the same count and under the same terms, under MUL1 (UniProt Q969V5) stands -0.061; under NDUFS7 (UniProt O75251), 0.008; under OTULIN (UniProt Q96BN8), 0.03.
For the target MOV10 (UniProt Q9HCE1), the log2 fold change is 0.044.
Same read-out and setting: the same measure for NCAPH (UniProt Q15003): 0.02.
Same read-out and setting: under NOP56 (UniProt O00567) stands -0.024; under OTUD4 (UniProt Q01804), -0.038.
On the same count and under the same terms, the same measure for NA, A0A096LPI6: -0.018; for MSH6 (UniProt P52701): 0.076; for NCAPD2 (UniProt Q15021): 0.057.
NCOA7 (UniProt Q8NI08): the log2 fold change is 0.068.
For the target NDUFA6 (UniProt P56556), the log2 fold change was 0.029.
Same read-out and setting: under NME7 (UniProt Q9Y5B8) stands -0.008; under NFATC2IP (UniProt Q8NCF5), -0.029; under MMS19 isoform 8 (UniProt Q96T76), -0.022.
Still for that read-out and setting: the same measure for NMT2 (UniProt O60551): 0.006.
The same measure, in the same setting: under MRPS12 (UniProt O15235) stands -0.034.
Regarding MRPS31 (UniProt Q92665), the log2 fold change was -0.015.
Consider NMD3 (UniProt Q96D46), for which the log2 fold change is 0.03.
Still for that read-out and setting: under NAP1L1 (UniProt P55209) stands 0.042; under NACC1 (UniProt Q96RE7), -0.043; under NCK1 (UniProt P16333), 0.166.
On the same count and under the same terms, the same measure for OXR1 (UniProt Q8N573): 0.005; for MIS12 (UniProt Q9H081): -0.008.
In the case of NDUFS8 (UniProt O00217), the log2 fold change was 0.02.
For the target PAK1 isoform 2 (UniProt Q13153), the log2 fold change is 0.035.
Still for that read-out and setting: under NFATC3 (UniProt Q12968) stands 0.067; under NOP2 isoform 4 (UniProt P46087), -0.031.
On the same count and under the same terms, the same measure for NUP98 (UniProt P52948): -0.042; for OXSM (UniProt Q9NWU1): -0.023; for NBN (UniProt O60934): 0.017.

Compound in the next assay: CC1=C(C=C(C=C1)NC(=O)C2=CC(=CC=C2)N(C)C)NC(=O)C3=CC=C(C=C3)O
The assay is described as above. The essentials:
as §1
As for NUDT21 (UniProt O43809), the log2 fold change is 0.077.
Regarding NUCKS1 (UniProt Q9H1E3), the log2 fold change is 0.065.
Turning to NUDT1 (UniProt P36639), the log2 fold change was -0.058.
The same measure, in the same setting: the same measure for MRPS2 (UniProt Q9Y399): -0.049.
With NDUFA12 (UniProt Q9UI09), the log2 fold change is -0.1.
Still for that read-out and setting: the same measure for OGFR (UniProt Q9NZT2): 0.018; for NIBAN1 (UniProt Q9BZQ8): -0.036; for NSMCE4A (UniProt Q9NXX6): 0.022.
As to MUL1 (UniProt Q969V5), the log2 fold change is -0.015.
Same read-out and setting: the same measure for NDUFS7 (UniProt O75251): 0.004; for OTULIN (UniProt Q96BN8): 0.002; for MOV10 (UniProt Q9HCE1): 0.017.
On the same count and under the same terms, the same measure for NCAPH (UniProt Q15003): -0.091; for NOP56 (UniProt O00567): -0.001; for OTUD4 (UniProt Q01804): -0.017.
Same read-out and setting: under NA, A0A096LPI6 stands 0.032; under MSH6 (UniProt P52701), -0.078.
Turning to NCAPD2 (UniProt Q15021), the log2 fold change is -0.032.
The same measure, in the same setting: the same measure for NCOA7 (UniProt Q8NI08): -0.045.
On the same count and under the same terms, the same measure for NDUFA6 (UniProt P56556): -0.082; for NME7 (UniProt Q9Y5B8): -0.089.
As to NFATC2IP (UniProt Q8NCF5), the log2 fold change is -0.026.
The same measure, in the same setting: the same measure for MMS19 isoform 8 (UniProt Q96T76): -0.029.
As for NMT2 (UniProt O60551), the log2 fold change was 0.018.
Still for that read-out and setting: the same measure for MRPS12 (UniProt O15235): -0.094.
As to MRPS31 (UniProt Q92665), the log2 fold change was -0.012.
On the same count and under the same terms, under NMD3 (UniProt Q96D46) stands -0.061; under NAP1L1 (UniProt P55209), 0.005.
The same measure, in the same setting: under NACC1 (UniProt Q96RE7) stands -0.012.
Same read-out and setting: under NCK1 (UniProt P16333) stands -0.068.
As for OXR1 (UniProt Q8N573), the log2 fold change was -0.003.
Still for that read-out and setting: under MIS12 (UniProt Q9H081) stands -0.141; under NDUFS8 (UniProt O00217), 0.
Same read-out and setting: the same measure for PAK1 isoform 2 (UniProt Q13153): -0.072.
NFATC3 (UniProt Q12968): the log2 fold change was -0.506.
Take NOP2 isoform 4 (UniProt P46087): the log2 fold change is -0.062.
NUP98 (UniProt P52948): the log2 fold change was 0.064.
Still for that read-out and setting: under OXSM (UniProt Q9NWU1) stands -0.057.
On the same count and under the same terms, under NBN (UniProt O60934) stands -0.008.
